Measured values published in PubChem BioAssay AID504727 (Broad Institute, 2011).
The source made the active and inactive calls.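 The calls were made as follows: active = fitted half-maximal concentration AC50 at or below ten times the highest valid tested dose, with signal falling as DNA is displaced (actives reach about 34 µM in these data); inconclusive = flat fit at moderate signal loss, or poor fit quality; inactive = the rest, including signal rising instead of falling.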

Experiment: acridine orange-DNA binding displacement – biochemical, fluorescence polarization, cherry-picked samples, set 2, artefact control for KSHV LANA DNA-binding inhibitor project, dose response (AID 504727)
Conditions: series mostly up to 35 µM

Which AC50 does the source give for `COc1cccc2c1C(=O)c1c(O)c3c(c(O)c1C2=O)CC(O)(C(C)=NNC(=O)c1ccc(Cl)c(Cl)c1)CC3OC1CC(N)C(O)C(C)O1` (stereo not drawn) here?
The AC50 was 2.05 µM (active).

With `O=C(Cn1nc(Cc2ccncc2)c2ccccc2c1=O)N1CCN(C(=O)c2ccco2)CC1` as the compound, how does the AC50 read?
Its AC50 is 4.26 µM (active).

Which AC50 does the source give for `O=c1[nH][nH]cc1C=Nc1ccc(Cl)cc1Cl` here?
Its AC50 is “inactive”.

With `CC[C@H](C)[C@H](NC(N)=O)C(=O)Nc1ccc(NC(C)=O)cc1` as the compound, how does the AC50 read?
Its AC50 is “inactive”.

With `CCCOc1ccc(C=Nc2ccc(OC)c(S(=O)(=O)N3CCOCC3)c2)c(O)c1` as the compound, how does the AC50 read?
The AC50 was “inactive”.

With `CCOc1ccc(C(C)NC(=O)c2ccccc2OCc2c(C)noc2C)cc1OCC` (stereo not drawn) as the compound, how does the AC50 read?
Its AC50 is “inactive”.

For `COc1ccc(/C=C/C(=O)NC(=S)Nc2ccc(S(N)(=O)=O)cc2)cc1`, which AC50 is on record?
Its AC50 is “inactive”.

With `COC(=O)C[n+]1cccc2ccccc21` as the compound, how does the AC50 read?
The AC50 was 8.59 µM (active).

For `COc1ccc(/C=C/c2cc(C(F)(F)F)[nH]c(=O)n2)cc1OC`, which AC50 is on record?
Its AC50 is “inactive”.

For `Nc1c(/C=C2/C=CC(=O)C(O)=C2)c(=O)nc2sc(CC(=O)N3CCCCC3)nn12`, which AC50 is on record?
Its AC50 is “inactive”.

With `O=C(OCCN1C(=O)c2cccc3c(N4CCOCC4)ccc(c23)C1=O)c1ccc(Cl)cc1Cl` as the compound, how does the AC50 read?
The AC50 was 5.25 µM (active).

Which AC50 does the source give for `O=C(O)C1Nc2c(O)cc(Cl)c([N+](=O)[O-])c2C2C=CCC12` (stereo not drawn) here?
The AC50 was “inactive”.

For `Cc1cccc(N2C(=O)c3cccc4c(N(C)CCO)ccc(c34)C2=O)c1`, which AC50 is on record?
Its AC50 is “inactive”.

For `O=C(NC1CCCCC1)c1cc([N+](=O)[O-])ccc1N1CCOCC1`, which AC50 is on record?
Its AC50 is “inactive”.

With `Cc1cccc(Nc2nc(N)c([N+](=O)[O-])c(NCc3ccccc3)n2)c1` as the compound, how does the AC50 read?
The AC50 was “inactive”.

Which AC50 does the source give for `O=C(c1ccccc1)c1ccc(O)cc1O` here?
Its AC50 is 7.3 µM (active).

Which AC50 does the source give for `O=C(NCCCN1CCCC1=O)c1ccc2c(c1)ncn2C1CCCCC1` here?
The AC50 was “inactive”.

Which AC50 does the source give for `COc1ccc(OC)c(NC(=O)c2nnn(Cc3ccc(Br)cc3F)c2N)c1` here?
The AC50 was “inactive”.

With `Cc1cccnc1NC1(C(F)(F)F)N=C2SCCN2C1=O` (stereo not drawn) as the compound, how does the AC50 read?
The AC50 was “inactive”.

With `CCn1nc(-c2ccccc2)c2nc3ccccc3nc21` as the compound, how does the AC50 read?
The AC50 was 24.2 µM (active).

With `COc1ccc(N=Nc2nc3ccc(Br)cc3n2C)cc1` as the compound, how does the AC50 read?
The AC50 was “inactive”.

With `Cc1cc(Cl)ccc1N1C(=O)CC(NNC(=O)c2cccnc2)C1=O` (stereo not drawn) as the compound, how does the AC50 read?
The AC50 was “inactive”.

Which AC50 does the source give for `CC1CC(C)(C)NC(=S)N1CC(=O)N(C)Cc1ccccc1` (stereo not drawn) here?
The AC50 was “inactive”.

For `Cc1ccc(/C=C/S(=O)(=O)N2CCC(C(=O)O)CC2)cc1`, which AC50 is on record?
The AC50 was “inactive”.

Which AC50 does the source give for `O=C(CC1CCCC1)N1CCN(S(=O)(=O)c2ccccc2)CC1` here?
The AC50 was “inactive”.

With `COc1ccc(-c2cc(C(=O)N(C)CCc3ccc(OC)c(OC)c3)c3ccccc3n2)cc1` as the compound, how does the AC50 read?
Its AC50 is “inactive”.

Which AC50 does the source give for `COc1ccc(C2C(C(=O)c3cccs3)=C(O)C(=O)N2c2nncs2)cc1` (stereo not drawn) here?
The AC50 was 3.42 µM (active).

With `O=c1c2cc(O)c(O)cc2oc2cc(O)c(C3OC(CO)C(O)C(O)C3O)c(O)c12` (stereo not drawn) as the compound, how does the AC50 read?
The AC50 was “inactive”.

With `Cn1nc(-c2ccccc2)c2nc3ccccc3nc21` as the compound, how does the AC50 read?
The AC50 was 35.8 µM (active).

Which AC50 does the source give for `O=C(CCn1c(=S)oc2ccccc21)N1CCN(c2ccc(F)cc2)CC1` here?
Its AC50 is “inactive”.

For `CCC(=O)Oc1ccc2c(c1)O/C(=C\c1ccco1)C2=O`, which AC50 is on record?
Its AC50 is “inactive”.

Which AC50 does the source give for `O=C(CCCN1C(=O)/C(=C\c2ccco2)SC1=S)Nc1ccc(O)cc1C(=O)O` here?
Its AC50 is “inactive”.

With `O=C(CSc1cccc2cccnc12)N/N=C/c1ccc(O)cc1` as the compound, how does the AC50 read?
Its AC50 is “inactive”.

With `COc1ccc(NC(=O)COC(=O)c2c(-c3ccccc3)noc2C)cc1` as the compound, how does the AC50 read?
The AC50 was “inactive”.

With `COc1ccc(C(=O)N/N=C/c2ccc(OC)c(COc3ccccc3)c2)cc1` as the compound, how does the AC50 read?
The AC50 was “inactive”.

For `CC1Cc2ccccc2N1C(=O)CCS(=O)(=O)c1cccs1` (stereo not drawn), which AC50 is on record?
Its AC50 is “inactive”.

Which AC50 does the source give for `Brc1ccc(-c2noc(COc3ccc4c(c3)CCC4)n2)o1` here?
The AC50 was “inactive”.

Which AC50 does the source give for `O=C(NCCN1CCN(C(=O)c2cccs2)CC1)c1cccs1` here?
Its AC50 is “inactive”.
